Only some compounds are listed: those with a hit (about 9.4% of all), similar ones and a draw of the others.
IMPase cell inh = IMPase inhibition in cells | P97697 | CHO-M1 cells, IP1 accumulation, HTRF TR-FRET ratio | inhibition (IP1 accumulation), % at 46.1 µM | 120,000 tested, under 10 active | AID 901; active means well fitted curve in the direction sought with a large enough effect in the signal ratio, not every such curve was filed as active; inconclusive means small, poorly fitted or top-dose-only effect, or a change in a side signal; inactive means no such curve, though single readings can be large or run the other way; the % refers to the signal ratio;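 further: cells stimulated with carbachol in lithium chloride buffer; plate controls were DMSO basal wells for no effect and reference inhibitor wells for full effect; higher means more IMPase inhibition seen as more IP1 and lower FRET ratio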
Target sequence (P97697 whole entry, looked up): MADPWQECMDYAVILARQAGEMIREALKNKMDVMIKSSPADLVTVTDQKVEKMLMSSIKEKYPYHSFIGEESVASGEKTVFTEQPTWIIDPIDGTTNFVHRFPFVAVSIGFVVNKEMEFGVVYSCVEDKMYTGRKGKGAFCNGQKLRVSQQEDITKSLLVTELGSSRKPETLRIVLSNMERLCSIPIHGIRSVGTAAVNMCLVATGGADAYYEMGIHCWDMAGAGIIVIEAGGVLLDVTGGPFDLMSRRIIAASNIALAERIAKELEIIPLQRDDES
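Seeded CHO-M1 cells were dosed with compound at up to 46 uM, stimulated with carbachol for 30 min, then lysed in IP-One detection reagents. Higher IP1 lowers the TR-FRET signal.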
HttQ103 aggreg = inhibitors of mutant huntingtin aggregate formation in PC12 cells; PC12 HttQ103-GFP aggregates, Acumen cytometry, 40 h; Potency, µM (highest dose often 46.1 µM), for inactives: top-dose activity change, negative = inhibition, hits mostly inhibitors; 220,000 compounds, 1.1% hits; further: potency means the concentration at half of the fitted maximal effect; on the % scale 0 is the no-effect control and ±100 the full control effect; nearly all actives have a fitted effect of over 60% in size
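Inducible Q103 Huntingtin exon 1–GFP PC12 line, 1500 cells/well in phenol red free DMEM with 5% equine and 5% calf serum. Tebufenozide 100 nM induced expression; compounds titrated; aggregates quantified by cytometry.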
IMPase Li cell = membrane-permeable IMPase blocker, potentiated with lithium; CHO-M1 cells, IP1 TR-FRET (IP-One), carbachol + lithium; Potency, µM (titrated, usually from 59.4 µM), for the others: at the top dose activity, negative = IMPase inhibition, usual class: inhibitors; 210,000 compounds, 0.35% hits; AID 1457;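 further: IP1 builds up when IMPase is blocked and the TR-FRET signal falls; potency means the concentration at half of the fitted maximal effect; plate controls were basal vehicle for no effect and high inhibitor control for full effect; nearly all actives have a fitted effect of over 50% in size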
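IP1 accumulation measured by competitive TR-FRET in lysed CHO-M1 cells after 30 min compound exposure at 37C, with a small lithium addition to potentiate weak responses. Hill-equation AC50 from ratio and donor-channel data.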
ALDH1A1 block = blocks purified human ALDH1A1 activity; P00352; Purified ALDH1A1, NADH fluorescence, propionaldehyde substrate; Potency, µM (titrated, usually from 75.3 µM), inactives show at the top dose activity, negative = inhibition, actives largely listed as inhibitors; 220,000 compounds, 7.3% hits; AID 1030; active means well fitted inhibition curve with a large enough effect, not every such curve was filed as active; inconclusive means small, poorly fitted or top-dose-only effect, or another doubt; inactive means no such curve, though single readings can be large or run the other way;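 further: potency means the concentration at half of the fitted maximal effect; plate controls were no enzyme wells and a reference inhibitor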
Target sequence (P00352 whole entry, looked up): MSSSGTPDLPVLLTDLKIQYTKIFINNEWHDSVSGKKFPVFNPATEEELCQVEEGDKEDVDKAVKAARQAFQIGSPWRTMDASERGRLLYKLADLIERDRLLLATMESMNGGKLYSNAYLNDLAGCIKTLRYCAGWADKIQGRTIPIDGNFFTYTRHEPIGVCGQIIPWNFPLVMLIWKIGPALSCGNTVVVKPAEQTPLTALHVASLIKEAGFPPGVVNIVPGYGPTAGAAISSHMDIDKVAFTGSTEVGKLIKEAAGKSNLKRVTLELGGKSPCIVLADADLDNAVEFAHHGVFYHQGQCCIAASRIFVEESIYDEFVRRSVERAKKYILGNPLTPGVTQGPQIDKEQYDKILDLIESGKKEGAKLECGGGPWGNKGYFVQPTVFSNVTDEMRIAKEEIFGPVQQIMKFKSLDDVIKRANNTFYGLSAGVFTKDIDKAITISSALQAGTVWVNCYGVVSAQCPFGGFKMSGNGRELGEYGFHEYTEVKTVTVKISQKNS
HPGD inh = inhibitors of human 15-hydroxyprostaglandin dehydrogenase (HPGD) | P15428 | purified HPGD, NADH fluorescence kinetic, PGE2 substrate | Potency, µM, inactives show top-dose activity change, negative = inhibition, usual class: inhibitors | 150,000 compounds, 4.3% hits; active means well fitted inhibition curve with a large enough effect, not every such curve was filed as active; inconclusive means small, poorly fitted or top-dose-only effect, or another doubt; inactive means no such curve, though single readings can be large or run the other way; further: potency means the concentration at half of the fitted maximal effect; on the % scale 0 is the no-effect control and ±100 the full control effect
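NADH formation kinetics: reaction with 30 uM PGE2 and 1 mM NAD+ (final), 20 nM enzyme, Tris-HCl pH 8 with Tween 20, after 15 min compound preincubation at room temperature. Fluorescence change, last versus first of five reads.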
HTT cytoprotect = protects HTT-Q103 PC12 cells, measured by ATP; PC12 HTT-Q103 induced, cytoprotection, ATP luminescence, 40 h; 230,000 compounds, 0.14% hits; Potency, µM (series often up to 56.4 µM), for the others: cytoprotection (ATP increase), actives largely listed as activators; AID 1471; further: potency means the concentration at half of the fitted maximal effect; % of control where 0% means no effect; nearly all actives have a fitted effect of over 45% in size
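Compounds added alongside 100 nM tebufenozide, which induces toxic Q103 huntingtin exon 1-GFP in stable PC12 cells; surviving cells quantified by luminescent ATP measurement. Medium: phenol red-free DMEM, 5% equine and 5% calf serum.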
Starred values were filed as active, the others as inactive; [ ] = another dose, or the depositor's remark. Unless noted, the call rests on the fitted dose curve; in most records, active means well fitted curve in the direction sought with a large enough effect; inconclusive means small, poorly fitted or top-dose-only effect, or another doubt; inactive means no such curve, though single readings can be large; an effect the other way counts as inactive or inconclusive.

Cc1[nH][nH]c(=O)c1C(c1ccc(-c2ccccc2C(=O)O)o1)c1c(C)[nH][nH]c1=O was read as HttQ103 aggreg 10.1%, IMPase Li cell 4.3%, ALDH1A1 block 5.01µM* and HTT cytoprotect -54.3%.
Cc1cccc(CNc2ncncc2-c2ccc3c(c2)OCO3)c1 was read as IMPase Li cell 1.8%, ALDH1A1 block -15.3%, HPGD inh inconclusive and HTT cytoprotect -12.9%.
For CSc1cccc(NC(=O)/C=C/c2cccc(Cl)c2)c1 the results were HttQ103 aggreg 15.8µM*, IMPase Li cell 16.5%, ALDH1A1 block inconclusive and HPGD inh -15.1%.
For COCCCN1C(=O)c2ccc(C(=O)Nc3ccc(OC)cc3)cc2C1=O the results were IMPase cell inh -4.0, HttQ103 aggreg -0.3%, IMPase Li cell 7.6%[38.3 µM], ALDH1A1 block inconclusive, HPGD inh -5.5% and HTT cytoprotect 5.1%.
`COc1ccc(N(C)C(=O)c2cn(C3CCCCC3)c(=O)c3c2c2ccccc2n3C)cc1` gave IMPase cell inh 13.3.
CNC(CC(=O)c1ccc([N+](=O)[O-])cc1)C(Cl)(Cl)Cl (configuration not stated) was read as IMPase cell inh 8.9, HttQ103 aggreg 5.2%, IMPase Li cell 8.3%, ALDH1A1 block 0.562µM*, HPGD inh 10µM* and HTT cytoprotect -24.1%[10 µM].
Screening COc1ccc(CC(=O)NNc2ncnc3c2cnn3Cc2ccccc2)cc1OC returned HttQ103 aggreg -14.8%[9.22 µM], ALDH1A1 block 10µM* and HTT cytoprotect 0.6%[10 µM].
For O=C(O)c1ccc(-n2nc(C(F)(F)F)c3c2-c2ccoc2CC3)cc1 the results were IMPase cell inh inconclusive, HttQ103 aggreg -14.8%, IMPase Li cell 11.4%[38.3 µM], ALDH1A1 block -14.2%, HPGD inh 22.4µM* and HTT cytoprotect -5.2%[0.074 µM].
For O=c1oc2ccccc2c(NCCO)c1[N+](=O)[O-] the results were HttQ103 aggreg 9.4%, IMPase Li cell 0.2%, ALDH1A1 block 5.8% and HTT cytoprotect 11.4%[10 µM].
`CC(=O)CC(=O)Nc1ccccc1` gave IMPase Li cell -22.1%, ALDH1A1 block -14.0%, HPGD inh -0.3% and HTT cytoprotect -3.7%.
For O=C1c2cccc(OCc3ccc(F)cc3)c2CCN1Cc1ccc(F)cc1 the results were IMPase cell inh 15.3, HttQ103 aggreg 20µM*, IMPase Li cell 19.7%, ALDH1A1 block 17.0%, HPGD inh -17.7% and HTT cytoprotect 30.5%[10 µM].
`CCCCC[C@H](O)/C=C/[C@@H]1[C@@H](C/C=C\CCCC(=O)O)[C@H](O)C[C@H]1O` gave IMPase Li cell 3.0%, ALDH1A1 block 0.4%, HPGD inh -23.9% and HTT cytoprotect inconclusive.
COc1ccc(CC(NC(C)=O)C(=O)NC2CCN(c3nnnn3-c3ccccc3)CC2)cc1 (configuration not stated) was read as IMPase cell inh 3.5, HttQ103 aggreg 18.2%, IMPase Li cell 6.6%[38.3 µM], ALDH1A1 block 2.51µM*, HPGD inh -8.3% and HTT cytoprotect -16.4%[10 µM].
`COC(=O)c1c(C)[nH]c(C(=O)/C=C/c2ccccc2F)c1C` gave HttQ103 aggreg 13.8%[9.22 µM] and HTT cytoprotect 30.2%[10 µM].
`COc1ccccc1/C=C/C=N/n1c(C2CCCCC2)n[nH]c1=S` gave IMPase cell inh 10.5, HttQ103 aggreg 17.7%, IMPase Li cell 23.5%, ALDH1A1 block inconclusive, HPGD inh 7.08µM* and HTT cytoprotect 9.0%[10 µM].
`O=C(CN1C(=O)c2ccccc2C1=O)[C@@H](O)CN1C(=O)c2ccccc2C1=O` gave IMPase Li cell 8.1%, ALDH1A1 block inconclusive, HPGD inh 1.6% and HTT cytoprotect 3.0%[10 µM].
For CNc1nc(-c2ccc3c(c2)CCN3C(=O)c2ccccc2C)cs1 the results were IMPase Li cell 11.9% and ALDH1A1 block 12.6µM*.
`Nc1ncn(C2C[C@H](O)[C@@H](CO)O2)c(=O)n1` (some centres not stated) gave HttQ103 aggreg -3.8% and HTT cytoprotect -18.6%.
`CC(CN1CCN(C)CC1)OC(=O)c1cccc(Cl)c1` (configuration not stated) gave HttQ103 aggreg 9.4%[9.22 µM] and HTT cytoprotect 6.7%[10 µM].
`CCCC1(C(=O)OC)C=C2C(=C(c3ccccc3)C(=O)C2C)CN1` (configuration not stated) gave IMPase Li cell -3.1%, ALDH1A1 block inconclusive, HPGD inh -19.2% and HTT cytoprotect -47.6%.
Screening CCNC(=O)COC(=O)C1CCC(=O)N(c2ccc(OC)cc2)C1c1ccc(OC)cc1 (configuration not stated) returned IMPase cell inh -3.9, HttQ103 aggreg 10.1%, IMPase Li cell 54.5%[38.3 µM], ALDH1A1 block 8.91µM*, HPGD inh -9.2% and HTT cytoprotect 3.7%.
`CSC1=C(C#N)C(c2cccc(Br)c2)CC(=O)N1` (configuration not stated) gave IMPase cell inh -8.9, HttQ103 aggreg 3.0%, IMPase Li cell 8.3%, ALDH1A1 block 5.2%, HPGD inh -15.2% and HTT cytoprotect -21.9%[10 µM].
For Oc1ccc(C=Nc2ccc3ncccc3c2)c(O)c1 the results were IMPase cell inh 26.5, HttQ103 aggreg inconclusive, IMPase Li cell 5.4%[38.3 µM], ALDH1A1 block 28.2µM*, HPGD inh inconclusive and HTT cytoprotect -79.1%.
For CC1CCC(C(=O)O)NC1c1ccc(C#CCN(C)C)cc1 (configuration not stated) the results were ALDH1A1 block 23.2%[13.5 µM] and HTT cytoprotect 5.0%[10 µM].
Screening Nc1ccc(C23CC4CC(CC(CO)(C4)C2)C3)cc1 returned IMPase cell inh 9.1, HttQ103 aggreg 14.3%, IMPase Li cell -28.2%[38.3 µM], ALDH1A1 block 11.2µM*, HPGD inh -8.6% and HTT cytoprotect -128.3%.
Screening C=CC[C@@H]1C=C[C@@H](O/N=C2/[C@H]3O[C@@H]3[C@@H](O)[C@H]3[C@H]2CCn2c(=O)n(-c4ccccc4)c(=O)n23)[C@@H](CO)O1 returned ALDH1A1 block 7.8%[13.5 µM] and HTT cytoprotect -19.5%[10 µM].
`Cn1c2ccccc2c2nnc(SCc3nnc(-c4ccccc4)o3)nc21` gave HttQ103 aggreg 13.5%[9.22 µM], IMPase Li cell 1.5%, ALDH1A1 block 3.6% and HTT cytoprotect 30.3%[10 µM].
For COc1ccc(CC(NC(C)=O)C(=O)NC2CCN(c3nnnn3-c3ccccc3)CC2)cc1OC (configuration not stated) the results were HttQ103 aggreg 2.0%[9.22 µM], IMPase Li cell 6.1%, ALDH1A1 block 10µM* and HTT cytoprotect 12.1%[10 µM].
Screening C[C@@H](N1CCOCC1)[C@@](O)(c1ccccc1)c1ccccn1 returned IMPase Li cell -1.0%, ALDH1A1 block 1.2%[13.5 µM], HPGD inh -2.3% and HTT cytoprotect -4.9%[10 µM].
Screening S=c1[nH]nc(C2CCCCC2)n1/N=C/c1cccs1 returned IMPase cell inh 2.5, HttQ103 aggreg -3.5%, IMPase Li cell 6.7%[38.3 µM], ALDH1A1 block 22.4µM*, HPGD inh 12.6µM* and HTT cytoprotect -2.4%.

Screening results as filed in PubChem BioAssay.
